NCOA1 inh – SRC1 coactivator transcriptional activity inhibitors, primary screen, cell-based, luminescence; inhibition, % at 3.6 µM; HEK293 GAL4-SRC1 luciferase reporter; actives 0.12% (n = 360,000); Nuclear receptor coactivator 1 (Homo sapiens), Q15788;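 active = inhibition above the campaign mean plus 3 SD, with each screening campaign given its own cutoff, cut at about 60% in these data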;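 also: 0% = DMSO treated cells and 100% = gossypol at 36 µM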
COUP-TFII inh – NR2F2 transcriptional activity inhibitors, primary screen, cell-based, luciferase reporter, HEK293T, luminescence; COUP transcription factor 2 (Homo sapiens), P24468; HEK293T NGFI-A luciferase reporter; actives 0.7% (n = 370,000); inhibition, % at 8.6 µM; AID 686940, 2013;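 active = inhibition above a per-plate cutoff, mean inhibition of test wells between control levels plus 3 SD, cut at about 38% in these data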;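 also: cells cotransfected with COUP-TFII expression vector driving the NGFI-A reporter; 0% = median of COUP-TF2 test wells and 100% = reporter-only cells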
NCOA3 inh – SRC3 coactivator transcriptional activity inhibitors, primary screen, cell-based, luminescence; HEK293 GAL4-SRC3 luciferase reporter; inhibition, % at 3.6 µM; actives 0.17% (n = 360,000);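 active = inhibition above a per-campaign cutoff, the mean of all compounds plus 3 SD, cut at about 60% in these data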;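 also: 0% = DMSO-treated cells and 100% = gossypol-treated cells at 36 µM; higher means less SRC3-driven luciferase light from the GAL4 reporter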
NR5A2 inv ag – LRH-1 (NR5A2) inverse agonists, primary screen, cell-based, luminescence, HEK293T, StAR-luciferase reporter; actives 0.13% (n = 360,000); Nuclear receptor subfamily 5 group A member 2 (Homo sapiens), O00482; inhibition, % at 3.6 µM; LRH-1 transfected, 24 h; AID 602396, 2012;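 active = inhibition above the mean inhibition of all tested compounds plus 3 SD, cut at about 73% in these data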;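 also: 0% = DMSO wells and 100% = reporter-only cells lacking LRH-1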
SRC2 inh – inhibition of GAL4-SRC2 driven luciferase reporter, primary screen, SRC2 inhibitor project, cell-based, luminescence | Nuclear receptor coactivator 2 (Homo sapiens), Q15596 | HEK293 GAL4-SRC2 luciferase reporter | inhibition, % at 9 µM | actives 0.17% (n = 370,000);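 active = inhibition above the mean inhibition of all tested compounds plus 3 SD, set per campaign, cut at about 52% in these data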;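 also: 0% = DMSO treated cells and 100% = cells given Gossypol at 36 µM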
Target sequence (Q15596 whole entry, looked up, the tested form may be a part): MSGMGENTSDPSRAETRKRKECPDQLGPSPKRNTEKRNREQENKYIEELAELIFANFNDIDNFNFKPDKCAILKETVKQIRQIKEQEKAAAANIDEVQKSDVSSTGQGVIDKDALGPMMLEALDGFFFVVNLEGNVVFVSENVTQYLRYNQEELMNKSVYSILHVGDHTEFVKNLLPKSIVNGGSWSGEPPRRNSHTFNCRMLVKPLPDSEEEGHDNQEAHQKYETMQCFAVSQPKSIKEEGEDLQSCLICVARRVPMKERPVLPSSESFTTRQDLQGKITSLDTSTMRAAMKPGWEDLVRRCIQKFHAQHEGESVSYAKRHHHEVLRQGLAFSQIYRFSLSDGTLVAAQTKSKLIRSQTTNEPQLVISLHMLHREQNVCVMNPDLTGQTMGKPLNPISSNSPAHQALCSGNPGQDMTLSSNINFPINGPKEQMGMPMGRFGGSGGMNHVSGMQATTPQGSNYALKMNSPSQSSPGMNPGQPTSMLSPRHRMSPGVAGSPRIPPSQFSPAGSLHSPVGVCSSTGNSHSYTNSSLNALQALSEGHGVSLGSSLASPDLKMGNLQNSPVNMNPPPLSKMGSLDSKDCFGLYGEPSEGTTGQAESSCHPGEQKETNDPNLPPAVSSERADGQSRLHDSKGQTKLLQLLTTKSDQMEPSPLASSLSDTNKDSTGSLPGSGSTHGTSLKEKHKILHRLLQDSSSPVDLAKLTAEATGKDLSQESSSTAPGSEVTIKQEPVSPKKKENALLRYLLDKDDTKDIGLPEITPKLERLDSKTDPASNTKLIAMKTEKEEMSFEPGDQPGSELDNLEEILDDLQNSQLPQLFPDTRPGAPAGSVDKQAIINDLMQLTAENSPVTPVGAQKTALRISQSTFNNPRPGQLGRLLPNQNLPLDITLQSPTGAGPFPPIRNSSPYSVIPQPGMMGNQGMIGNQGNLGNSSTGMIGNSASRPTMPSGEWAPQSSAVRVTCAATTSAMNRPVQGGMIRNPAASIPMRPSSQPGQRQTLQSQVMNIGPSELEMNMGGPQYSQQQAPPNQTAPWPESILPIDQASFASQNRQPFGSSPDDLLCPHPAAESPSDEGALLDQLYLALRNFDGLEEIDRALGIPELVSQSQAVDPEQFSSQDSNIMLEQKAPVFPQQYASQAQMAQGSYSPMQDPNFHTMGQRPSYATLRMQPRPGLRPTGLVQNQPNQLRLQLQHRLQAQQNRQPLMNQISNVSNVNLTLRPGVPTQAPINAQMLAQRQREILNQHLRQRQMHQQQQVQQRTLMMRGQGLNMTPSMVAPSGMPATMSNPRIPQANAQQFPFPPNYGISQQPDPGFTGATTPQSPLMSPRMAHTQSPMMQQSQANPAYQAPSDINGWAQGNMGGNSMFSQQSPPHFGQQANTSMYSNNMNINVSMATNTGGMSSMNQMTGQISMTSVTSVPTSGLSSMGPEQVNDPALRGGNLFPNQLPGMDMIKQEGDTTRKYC
VP16 Luc counter – Gal4-VP16 luciferase reporter inhibitors, counter-screen for COUP-TFII antagonist project, cell-based, luminescence, HEK293; inhibition, % at 8.5 µM; actives 25% (n = 2,500); AID 687007, 2013; shares compounds with COUP-TFII inh; in the data active = inhibition above about 13%
COUP-TFII conf – NR2F2 transcriptional activity inhibitors, confirmation, cell-based, luciferase reporter, HEK293, triplicate. HEK293 NGFI-A luciferase reporter, luminescence. inhibition, % at 8.5 µM. shares compounds with COUP-TFII inh. actives 45% (n = 2,500). AID 687008, 2013;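 active = mean inhibition over three repeats above a set limit taken from the earlier primary screen, cut at about 38% in these data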;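 also: 100% = cells given the luciferase reporter alone without the COUP-TF2 vector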
Active calls of the source: *; i = inactive; . = no result given. An excerpt weighted towards active compounds, which were near 0.81% of everything screened.

SMILES | NCOA1 inh | COUP-TFII inh | NCOA3 inh | NR5A2 inv ag | SRC2 inh | VP16 Luc counter | COUP-TFII conf
O=C(c1ccccc1)c1nn(-c2ccccc2)c(=O)cc1C(F)(F)F | -12 | 17 | 12 | 2 | -15 | . | .
CCOC(=O)C1CCN(C(=O)CCc2c(C)nc3cc(-c4ccccc4)nn3c2C)CC1 | -2 | 8 | -3 | 8 | 50 | . | .
CCCCN1C=CC(=C2C(=O)c3ccccc3C2=O)C=C1 | 44 | 80* | 60 | -9 | 76* | 67* | 67*
COc1ccc(OCCn2c(=N)n(CCO)c3ccccc32)cc1 | -6 | 0 | 14 | 5 | -10 | . | .
CN(Cc1ccccc1NS(=O)(=O)c1ccc(Cl)cc1)C1CCCCC1 | 14 | 24 | 23 | -18 | -1 | . | .
CC(=O)c1c(C)oc2ccc(N(C(C)=O)S(=O)(=O)c3cccc4cccnc34)cc12 | 25 | 38* | 34 | 23 | 13 | 1 | 29
COc1cc(C=c2c3ccccc3n3c2cc(-c2ccccc2)[n+]3C)cc(OC)c1OC | -9 | 38* | 13 | 10 | -3 | -1 | 7
COC(=O)C1=C(C(=O)OC)[C@]2([C@@H]3CCCCN[C@@H](Cc4ccccc4)C(=O)N3Cc3ccccc3)C=C[C@H]1O2 | 2 | 19 | 20 | 11 | -3 | . | .
Cc1cc(Cl)ccc1OCCCC(=O)NO | 10 | 52* | 25 | -33 | 36 | -6 | 47*
O=C(c1ccc(Cl)c(S(=O)(=O)N2CCCCCC2)c1)N1CCN(c2ccccn2)CC1 | 0 | 42* | 20 | 24 | 16 | -1 | 25
CC(C)(C)NC[C@H](O)COc1nsnc1N1CCOCC1 | 4 | 0 | 0 | 0 | 19 | . | .
Cc1sc2ncnc(N3CCC(C(=O)NNC(=O)c4ccc(Cl)cc4)CC3)c2c1C | -7 | 24 | -2 | 0 | 26 | . | .
CCn1nc(C)c(CNC(=O)c2cc(COc3ccc(F)cc3Cl)on2)c1C | 27 | 41* | 42 | 11 | 33 | 9 | 44*
Clc1cccc(OCCN2CCOCC2)c1 | -10 | -26 | -18 | -26 | -1 | . | .
Cc1nn(C)c(C)c1NC(=O)COc1ccc(Cl)cc1Br | 4 | 51* | 23 | 25 | 13 | 4 | 50*
Cc1c(/C(O)=C2/C(=O)C(=O)N(Cc3cccnc3)C2c2ccccn2)cnn1-c1ccccc1 (centres undefined) | 70* | 95* | 76* | 71 | 77* | -3 | 13
CC1=C(C(=O)NC2CCCc3c2cnn3-c2cccc(C)c2C)OCCO1 (centres undefined) | 15 | 56* | 9 | 25 | 24 | -2 | 45*
COc1ccccc1NC(C)C(=O)N/N=C/c1ccccc1OCc1cccc(Br)c1 (centres undefined) | -9 | 14 | 7 | -6 | -9 | . | .
CCOc1ccc(-n2c(-c3ccccc3)c[n+]3c2CCCCC3)cc1 | 21 | 67* | 37 | 63 | 21 | 8 | 49*
CCOc1ccc(CCNC(=O)CSc2ncn[nH]2)cc1OCC | -6 | 0 | -8 | -3 | -23 | . | .
Cc1cc(Cl)ccc1OCC(=O)Nc1ccncc1 | -9 | 40* | 0 | 22 | -5 | -28 | 23
Cc1ccccc1OCC(=O)NNC(=O)Nc1ccccc1 | -13 | 9 | 7 | 9 | -23 | . | .
C[n+]1ccc(/C=C/c2cccs2)cc1 | -2 | 6 | 17 | -2 | -24 | . | .
COc1cccc(C(=O)N2CCN(C(=O)c3cccc4ccccc34)CC2)c1OC | -7 | 6 | 16 | -18 | -2 | . | .
Cc1ccc(/C=C/c2ccc(N(C)C)cc2)[n+](C)c1 | 42 | 65* | 49 | 59 | -15 | -6 | 55*
SMILES | NCOA1 inh | COUP-TFII inh | NCOA3 inh | NR5A2 inv ag | SRC2 inh | VP16 Luc counter | COUP-TFII conf
O=C(Nc1ccc(N2CCN(c3ncccc3C(F)(F)F)CC2)nc1)c1cccs1 | 24 | 52* | 35 | 17 | 4 | 5 | 40*
CC(=O)C1=C(c2ccccc2)OC(N)=C(C#N)C1c1ccccc1F (centres undefined) | 2 | 6 | 22 | 24 | 15 | . | .
CCCCCCn1c2c(c(=N)c3c1CCC3)CCC2 | 67* | 78* | 75* | 92* | -8 | 13 | 70*
CCN1CCN(c2cc(C)c3cc(NC(=S)N4CCCC(C)C4)ccc3n2)CC1 (centres undefined) | 20 | 46* | 40 | 32 | 29 | 26* | 35
COc1ccc(CN(C)c2ccc(S(=O)(=O)N3CCN(C)CC3)cc2[N+](=O)[O-])cc1OC | 11 | 70* | 18 | 30 | 16 | -1 | 67*
COc1ccc(C(O)c2nc3ccccc3n2C)cc1OC (centres undefined) | 15 | 47* | 21 | 18 | -8 | 1 | 32
CCN(CC(=O)NCc1cccs1)C(=O)Cc1ccc(C)c(C)c1 | 1 | -9 | 9 | 6 | -33 | . | .
O=C(NCc1ccc(F)c(F)c1)c1cccc2c(-c3cccnc3)coc12 | 1 | 23 | -26 | 11 | -13 | . | .
Cc1ccc(C2=[N+]([O-])C3(CCCCC3=O)N(O)C2(C)C)cc1 (centres undefined) | 4 | 80* | -2 | 8 | 78* | -6 | -7
COc1ccc(Nc2nc(N3CCCCC3)c3ccccc3n2)cc1 | 12 | 38* | 5 | 10 | 13 | -1 | 10
C=CCSc1nc2ccccc2n1C(=O)/C=C/c1cc(OC)c(OC)c(OC)c1 | -7 | 46* | 36 | -28 | 6 | 17* | 71*
O=C(c1ccc(Cl)c(S(=O)(=O)N2CCCCCC2)c1)N1CCCCC1 | -3 | 11 | -9 | 4 | -54 | . | .
CNC(=O)c1cc(S(=O)(=O)NCc2ccncc2)ccc1OC | 0 | 13 | 0 | 15 | -33 | . | .
CC(C)(C)c1ccc(CC(=O)N2CCC2(C)C(=O)Nc2cnc3ccccc3c2)cc1 (centres undefined) | 13 | 41* | 4 | -30 | 1 | -5 | 12
C=CC(=O)N1C/C(=C/c2ccc(Cl)cc2)C(=O)/C(=C\c2ccc(Cl)cc2)C1 | i | 90* | -159 | 49 | 60* | 85* | 102*
